Compound activity deposited in PubChem by National Center for Advancing Translational Sciences (NCATS).
A selection: hits, their analogues and other compounds. The true share with any hit is near 9.3%.
Rab9 prom act = Rab9 promoter activation; Potency, µM (highest dose often 9.22 µM), inactives show top-dose activation, negative = inhibition, hits mostly activators; AID 485297; actives 2.8% (n = 320,000); Huh7 Rab9 promoter-luciferase reporter, luminescence, 24 h; further: % of control where 0% means no effect; nearly all actives have a fitted effect of over 60% in size
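Luciferase signal after 10 min detection reagent at ambient indicates Rab9 promoter upregulation; stably transfected Huh7 cells were treated 24 h with compound in DMSO at 37 °C, 5% CO2.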
ELG1 genotoxic = genotoxicity induction in ELG1-luciferase HEK293T cells; HEK293T ELG1-luciferase reporter, luminescence, 16 h; Potency, µM (series often up to 46 µM), for the others: top-dose activity change, positive = activation, hits mostly activators; actives 1.3% (n = 330,000); AID 504466; further: % of control where 0% means no effect; nearly all actives have a fitted effect of over 60% in size
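Step 1: seed 2,000 HEK293T ELG1-luciferase cells per well. Step 2: add compound or DMSO, incubate 16 hr at 37 °C. Step 3: ONE-Glo, 30 min at room temperature, read luminescence.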
NPC1 promoter act = activates the NPC1 promoter; Potency, µM (titrated, usually from 9.22 µM), without a hit: at the top dose activation, usual class: activators; Huh7 NPC1 promoter luciferase reporter, 24 h; actives 2.4% (n = 320,000); AID 485313; further: % of control where 0% means no effect; nearly all actives have a fitted effect of over 60% in size
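In 1536-well qHTS, Huh7 cells harboring an NPC1 promoter–luciferase construct received compound for 24 h; activation was quantified by luminescence following luciferase reagent addition.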
FLuc modulator = counter-screen for miR-21 project: firefly luciferase inhibitors or activators; P08659; actives 6.9% (n = 360,000); purified FLuc, Km substrates, luminescence inhibition; Potency, µM (doses to about 57.5 µM), for inactives: top-dose activity change, negative = inhibition, usual class: inhibitors;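 further: plate controls were vehicle for no effect and reference inhibitor for full effect; nearly all actives have a fitted effect of over 55% in size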
Target sequence (P08659 whole entry, looked up): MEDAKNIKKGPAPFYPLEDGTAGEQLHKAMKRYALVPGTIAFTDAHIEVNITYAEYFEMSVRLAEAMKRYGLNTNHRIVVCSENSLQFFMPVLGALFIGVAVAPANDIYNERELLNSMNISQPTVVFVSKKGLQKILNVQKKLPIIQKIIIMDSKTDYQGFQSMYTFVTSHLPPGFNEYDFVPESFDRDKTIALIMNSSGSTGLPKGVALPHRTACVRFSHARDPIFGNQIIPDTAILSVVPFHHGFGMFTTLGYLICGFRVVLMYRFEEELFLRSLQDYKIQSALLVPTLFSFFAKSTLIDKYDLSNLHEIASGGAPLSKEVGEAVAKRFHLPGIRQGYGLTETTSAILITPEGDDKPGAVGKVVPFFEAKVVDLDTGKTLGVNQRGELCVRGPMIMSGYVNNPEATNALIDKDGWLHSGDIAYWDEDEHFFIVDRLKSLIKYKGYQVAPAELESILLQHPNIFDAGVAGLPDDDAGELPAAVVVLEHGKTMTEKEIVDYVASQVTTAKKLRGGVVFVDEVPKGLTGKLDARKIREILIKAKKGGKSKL
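Purified P. pyralis luciferase, 10 nM final, with Km-level 10 uM D-luciferin and 10 uM ATP in 50 mM Tris acetate pH 7.5, 10 mM Mg acetate, 0.01% Tween-20, 0.05% BSA; 6-point qHTS titration about 60 µM downward; luminescence read.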
SMN2 splice up = enhancers of SMN2 splice variant expression; HEK293 SMN2-luciferase splicing reporter, luminescence, 30-36 h; Potency, µM (titrated, usually from 46.1 µM), for the others: at the top dose activity change, positive = activation, most hits filed as activators; actives 2.8% (n = 210,000); AID 1458; further: % of control where 0% means no effect; nearly all actives have a fitted effect of over 55% in size
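qHTS luciferase splicing reporter: luminescence rises when SMN2 exon 7 is included in transfected HEK293 cells. Compound exposure lasted 30-36 h at 37C, with 4.5 mM final sodium butyrate as control, followed by a ONE-Glo read.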
ELG1 repair inh = inhibitors of ELG1-dependent DNA repair in HEK293T cells. HEK293T ELG1-luciferase reporter, luminescence, 16 h; DNA damage induced by 5-fluorouridine. Potency, µM (doses to about 46.1 µM), without a hit: top-dose activity change, negative = inhibition, most hits filed as inhibitors. actives 2.3% (n = 330,000). AID 504467; further: on the % scale 0 is the no-effect control and ±100 the full control effect; nearly all actives have a fitted effect of over 55% in size
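HEK293T cells expressing luciferase-tagged ELG1 (2,000/well) received 5-Fluorouridine plus compound or DMSO for 16 hr at 37 °C. Luciferase was read by ONE-Glo luminescence after 30 min at room temperature.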
Starred values were filed as active, the others as inactive. The call rests on the fitted dose curve; in most records, active means well fitted curve in the direction sought with a large enough effect; inconclusive means small, poorly fitted or top-dose-only effect, or another doubt; inactive means no such curve, though single readings can be large; an effect the other way counts as inactive or inconclusive. Potency means the concentration at half of the fitted maximal effect.

Screening CCCCNC1=CC(=O)C(=O)c2ccccc21 returned Rab9 prom act 11%, ELG1 genotoxic 4%, NPC1 promoter act 6%, FLuc modulator inconclusive and ELG1 repair inh 9%.
For N/C(=N\OC(=O)CCCc1ccccc1)c1cccnc1 the results were Rab9 prom act -1%, ELG1 genotoxic 4%, NPC1 promoter act -2%, FLuc modulator 17µM*, SMN2 splice up 4% and ELG1 repair inh 15%.
Screening Cc1ccccc1NC(=O)CCCNC(=O)c1ccc(Cl)cc1 returned Rab9 prom act 0%, ELG1 genotoxic 0%, NPC1 promoter act 1%, FLuc modulator 2% and ELG1 repair inh 5%.
Screening CC(=O)C1CCCN(C(=O)c2ccc3oc(CCc4ccccc4)nc3c2)C1 (configuration not stated) returned Rab9 prom act 2.5µM*, ELG1 genotoxic inconclusive, NPC1 promoter act inconclusive, FLuc modulator inconclusive and ELG1 repair inh inconclusive.
Screening COc1ccc(N2Cc3ccccc3/C2=N\C(=O)Nc2ccccc2)cc1 returned Rab9 prom act 3%, ELG1 genotoxic 4%, NPC1 promoter act -1%, FLuc modulator 2%, SMN2 splice up -3% and ELG1 repair inh 12%.
CCOC(=O)c1cc(-c2ccc(C)cc2)n(CCC(=O)N2CCN(c3ccccn3)CC2)c1C was read as Rab9 prom act -5%, ELG1 genotoxic -12%, NPC1 promoter act -4%, FLuc modulator -1%, SMN2 splice up -27% and ELG1 repair inh 21µM*.
Screening CN=c1scc(C)n1/N=C/c1cc(Br)c(O)c(Br)c1 returned Rab9 prom act -2%, ELG1 genotoxic 0%, NPC1 promoter act -4%, FLuc modulator 11µM*, SMN2 splice up -15% and ELG1 repair inh 9%.
For O=C(NC1CCCCCC1)c1ccc(OCC2CCCO2)cc1 (configuration not stated) the results were Rab9 prom act 2µM*, ELG1 genotoxic inconclusive, NPC1 promoter act inconclusive, FLuc modulator 12µM*, SMN2 splice up 13µM* and ELG1 repair inh inconclusive.
Screening O=C(c1ccc(NS(=O)(=O)c2cccs2)cc1)N1CCCCC1 returned Rab9 prom act 0%, ELG1 genotoxic -2%, NPC1 promoter act -3%, FLuc modulator 1%, SMN2 splice up -39% and ELG1 repair inh -2%.
COc1ccc(Nc2nc(-c3cccc([N+](=O)[O-])c3)nc3ccccc23)cc1 was read as Rab9 prom act -1%, ELG1 genotoxic -6%, NPC1 promoter act -3%, FLuc modulator 6%, SMN2 splice up -31% and ELG1 repair inh 8.2µM*.
Screening O=C(c1cnn2c(C(F)(F)F)cc(-c3cccs3)nc12)N1CCCC1 returned Rab9 prom act -7%, ELG1 genotoxic -5%, NPC1 promoter act 0%, FLuc modulator -2% and ELG1 repair inh -4%.
C=CCn1c2ccccc2c(=O)c2cc(C#CC[C@@H](C)O)ccc21 was read as Rab9 prom act inconclusive, ELG1 genotoxic inconclusive, NPC1 promoter act 3.2µM*, FLuc modulator 2.1µM* and ELG1 repair inh inconclusive.
COc1ccc2nc(NC(=O)Cc3ccc(OC)c(S(=O)(=O)N4CCOCC4)c3)sc2c1 was read as Rab9 prom act 7%, ELG1 genotoxic -1%, NPC1 promoter act 11%, FLuc modulator 24µM*, SMN2 splice up -23% and ELG1 repair inh -21%.
Screening Cc1ccc(C)c(C(=O)CCC(=O)NNC(=O)Cn2nc(C)cc2C)c1 returned Rab9 prom act -9%, ELG1 genotoxic -3%, NPC1 promoter act -5%, FLuc modulator 3% and ELG1 repair inh 3%.
For Cn1c(=O)[nH]c(=O)c2c1nc([N+](=O)[O-])n2Cc1ccccc1 the results were Rab9 prom act -45%, ELG1 genotoxic -15%, NPC1 promoter act -16%, FLuc modulator 1% and ELG1 repair inh 15µM*.
Screening N/C(=N\OC(=O)COc1ccc(Cl)cc1Br)c1ccncc1 returned Rab9 prom act 3.5µM*, ELG1 genotoxic 8.2µM*, NPC1 promoter act 3.5µM*, FLuc modulator 11µM*, SMN2 splice up 11µM* and ELG1 repair inh inconclusive.
`O=c1n(Cc2ccccc2Cl)nc2n1-c1ccccc1SC2` gave Rab9 prom act 3.5µM*, ELG1 genotoxic inconclusive, NPC1 promoter act inconclusive, FLuc modulator 24µM* and ELG1 repair inh inconclusive.
`CC(C)COC(=O)c1ccc2c(c1O)C(=O)c1ccccc1C2=O` gave Rab9 prom act 3.2µM*, ELG1 genotoxic 1.3µM*, NPC1 promoter act 2µM*, FLuc modulator 1.3µM*, SMN2 splice up inconclusive and ELG1 repair inh inconclusive.
COC(=O)CCC(=O)c1oc2ccc(Cl)cc2c1NC(=O)CCCN1C(=O)c2ccccc2C1=O was read as Rab9 prom act 0%, ELG1 genotoxic -4%, NPC1 promoter act 1%, FLuc modulator -2%, SMN2 splice up 19% and ELG1 repair inh 4.6µM*.
`COc1ccc(CNC(=O)COC(=O)CCN2C(=O)C3CC=CCC3C2=O)cc1OC` (configuration not stated) gave Rab9 prom act -5%, ELG1 genotoxic -1%, NPC1 promoter act 0%, FLuc modulator 2% and ELG1 repair inh 11%.
CCOC(=O)N1CCN(c2nc(-c3ccc(Cl)cc3)cs2)CC1 was read as Rab9 prom act 7%, ELG1 genotoxic inconclusive, NPC1 promoter act 3%, FLuc modulator 17µM*, SMN2 splice up -26% and ELG1 repair inh inconclusive.
For Cc1cccn2c(=O)c3cc(C(=O)NCc4ccco4)c(=N)n(C4CCCC4)c3nc12 the results were Rab9 prom act -2%, ELG1 genotoxic 2%, NPC1 promoter act -1%, FLuc modulator 2% and ELG1 repair inh 9%.
Screening O=C(NNC(=O)c1ccc2ccccc2n1)c1ccc(O)cc1 returned Rab9 prom act -3%, ELG1 genotoxic 1%, NPC1 promoter act -3%, FLuc modulator inconclusive and ELG1 repair inh 16%.
For CCCc1cc(C(=O)Nc2cccnc2Cl)no1 the results were Rab9 prom act 27%, ELG1 genotoxic inconclusive, NPC1 promoter act 1%, FLuc modulator inconclusive, SMN2 splice up -14% and ELG1 repair inh inconclusive.
Screening COC(=O)C1C(=O)c2c([nH]c(C(=O)OCCOC(C)C)c2C)CC1C (configuration not stated) returned Rab9 prom act inconclusive, ELG1 genotoxic inconclusive, NPC1 promoter act 27%, FLuc modulator 13µM*, SMN2 splice up 1% and ELG1 repair inh 42%.
`O=C(Nc1ccccc1C(=O)N1CCOCC1)c1ccco1` gave Rab9 prom act 1%, ELG1 genotoxic 1%, NPC1 promoter act -7%, FLuc modulator 1%, SMN2 splice up -4% and ELG1 repair inh 2%.
`CC1(C)Cc2c(cnn2-c2ccccc2)-c2c1c1ccccc1n2CC(O)CCl` (configuration not stated) gave Rab9 prom act 1%, ELG1 genotoxic -17%, NPC1 promoter act -5%, FLuc modulator -8%, SMN2 splice up -21% and ELG1 repair inh 26µM*.
